Measurements reported in PubChem BioAssay (NCI).
Several values for one entry are separate records, joined by “and”; a condition that tells them apart may be missing. Identical values can stand only once. This is part of a sample that, as a whole, favours compounds with a hit. Of some 83,000 tested, about 20% had one in any assay.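 Single-dose data. Exposure time 48 hours. Values below 10 considered active.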 Activity calls are given as the source filed them.

Columns and labels:
Assay in all cases: NCI-60 one-dose screen, 48 h (100 = growth as untreated, 0 = no growth, -100 = all killed)
Details in all cases: 10 µM unless noted
NCI-H23 lung = test system: NCI-H23 lung
NCI-H226 lung = test system: NCI-H226 lung
NCI-H322M lung = test system: NCI-H322M lung
HOP-62 NSCLC = test system: HOP-62 NSCLC
NCI-H460 lung = test system: NCI-H460 lung
HOP-92 NSCLC = test system: HOP-92 NSCLC
NCI-H522 lung = test system: NCI-H522 lung
A549/ATCC NSCLC = test system: A549/ATCC NSCLC
786-0 renal = test system: 786-0 renal
COLO 205 colon = test system: COLO 205 colon

Measured: growth

Cc1nc2sc(C(=O)Nc3cccc4ccccc34)c(N)c2cc1C(=O)/C=C/c1ccccc1
inactive: NCI-H322M lung 24% | HOP-92 NSCLC 28.3% | A549/ATCC NSCLC 12.9%
active: NCI-H23 lung 9.08% | NCI-H226 lung -59.4% | HOP-62 NSCLC -21.1% | NCI-H460 lung -34.2% | NCI-H522 lung -33.4% | 786-0 renal -55.5% | COLO 205 colon -15%

COC(=O)/C=C1/SC(=Nc2ccc([N+](=O)[O-])cc2)N(CCc2c[nH]c3ccccc23)C1=O
inactive: NCI-H23 lung 72.7% | NCI-H226 lung 98.7% | NCI-H322M lung 98.4% | HOP-62 NSCLC 96.7% | NCI-H460 lung 92.2% | HOP-92 NSCLC 73.2% | NCI-H522 lung 53.6% | A549/ATCC NSCLC 90.8% | 786-0 renal 68% | COLO 205 colon 84.6%

CN1CCN(c2ccc(/C=C/C(=O)c3ccc(O)cc3)cc2)CC1
inactive: NCI-H23 lung 93.9% | NCI-H226 lung 97% | NCI-H322M lung 101% | HOP-62 NSCLC 97.7% | NCI-H460 lung 101% | HOP-92 NSCLC 74.8% | NCI-H522 lung 88% | A549/ATCC NSCLC 97.7% | 786-0 renal 98.8% | COLO 205 colon 113%

Fc1ccc(NC(c2ccc(F)cc2)C2CCN(CCCCc3ccccc3)CC2)cc1 (stereo not given)
inactive: NCI-H23 lung 43.7% | NCI-H226 lung 74.4% | NCI-H322M lung 60.9% | HOP-62 NSCLC 71.4% | HOP-92 NSCLC 29.1% | NCI-H522 lung 53.6% | A549/ATCC NSCLC 52.3% | 786-0 renal 35.8%
active: NCI-H460 lung 1.45% | COLO 205 colon -56.5%

COc1ccc(/C=N\Nc2nc(SCC(C)C)nc(-c3ccc(OC)cc3)c2C#N)cc1
active: NCI-H226 lung -14.8% | HOP-62 NSCLC -2.99% | NCI-H460 lung -11.1% | 786-0 renal -48.2%
inactive: NCI-H23 lung 57.2% | NCI-H322M lung 22.5% | HOP-92 NSCLC 15.1% | NCI-H522 lung 54% | A549/ATCC NSCLC 11.4% | COLO 205 colon 50.1%

COc1cc2cc(NCc3ccncc3)nc(C)c2cc1OC
inactive: NCI-H23 lung 91.5% | NCI-H226 lung 89.7% | NCI-H322M lung 103% | HOP-62 NSCLC 62% | NCI-H460 lung 102% | HOP-92 NSCLC 87.2% | NCI-H522 lung 80.4% | A549/ATCC NSCLC 78.9% | 786-0 renal 71.8% | COLO 205 colon 95.8%

O=C1/C(=C/c2cn(-c3ccccc3)nc2-c2ccccc2)SC(=S)N1c1ccccc1
inactive: NCI-H23 lung 95% | NCI-H226 lung 96.2% | NCI-H322M lung 99.2% | HOP-62 NSCLC 100% | NCI-H460 lung 107% | HOP-92 NSCLC 33.6% | NCI-H522 lung 91.3% | A549/ATCC NSCLC 105% | 786-0 renal 105% | COLO 205 colon 117%

Clc1ccc2c(c1)N(c1ncnc3ccc(-c4cnc5[nH]ccc5c4)cc13)CC2
inactive: NCI-H23 lung 40.6% | NCI-H226 lung 40.9% | NCI-H322M lung 41.3% | HOP-62 NSCLC 13.8% | NCI-H460 lung 16.5% | HOP-92 NSCLC 14.8% | NCI-H522 lung 30.6% | A549/ATCC NSCLC 21.4% | 786-0 renal 24.5% | COLO 205 colon 45.1%

COc1ccc(-c2ccc(-c3ccc(C(=N)N)cn3)s2)cc1Cl
active: NCI-H23 lung -57.5% | NCI-H322M lung -97.1% | HOP-62 NSCLC -50.5% | NCI-H460 lung -93% | HOP-92 NSCLC -76.8% | NCI-H522 lung -44.2% | A549/ATCC NSCLC -58.2% | 786-0 renal -61.3% | COLO 205 colon -51.7%
inactive: NCI-H226 lung 88.1%

CN1CCN(CCNC(=O)c2cccc(CN3c4cccc5c4C(=Cc4cccnc43)N(C)C5=O)c2)CC1
inactive: NCI-H23 lung 59.5% | NCI-H226 lung 45% | NCI-H322M lung 41.4% | HOP-62 NSCLC 24.7% | NCI-H460 lung 48.3% | HOP-92 NSCLC 19.3% | NCI-H522 lung 14.1% | A549/ATCC NSCLC 33.9% | 786-0 renal 49.6% | COLO 205 colon 19.8%

Cn1ccnc1CN1CCSC(C(=O)Nc2ccccc2)C1 (stereo not given)
inactive: NCI-H23 lung 101% | NCI-H226 lung 87.1% | NCI-H322M lung 88.7% | HOP-62 NSCLC 81.5% | NCI-H460 lung 94.8% | HOP-92 NSCLC 88.7% | NCI-H522 lung 85.6% | A549/ATCC NSCLC 83.8% | 786-0 renal 98% | COLO 205 colon 112%

CC1=C2[C@@H](CC1)[C@]1(C)O[C@@](C(C)C)(C[C@H]1OC(=O)CO)[C@H]2OC(=O)C1CC1c1ccccc1 (stereo not given in full)
inactive: NCI-H23 lung 92.8% | NCI-H226 lung 78.2% | NCI-H322M lung 84.7% | HOP-62 NSCLC 82.4% | NCI-H460 lung 85.6% | HOP-92 NSCLC 87.3% | NCI-H522 lung 73.9% | A549/ATCC NSCLC 73.9% | 786-0 renal 91.2% | COLO 205 colon 107%

COc1ccc(-c2cc(-c3cccc(Cl)c3)c(C#N)c(=O)[nH]2)c(OC)c1
inactive: NCI-H23 lung 92.2% | NCI-H226 lung 101% | NCI-H322M lung 96% | HOP-62 NSCLC 99.2% | NCI-H460 lung 98.7% | HOP-92 NSCLC 68% | NCI-H522 lung 90.6% | A549/ATCC NSCLC 96.4% | 786-0 renal 89.7% | COLO 205 colon 121%

CC(C)(C)c1cc(NC(=O)Nc2ccc(-c3cn4c(n3)sc3cc(OCCN5CCOCC5)ccc34)cc2)no1
inactive: NCI-H23 lung 23.9% and 42.6% | NCI-H226 lung 17.8% | NCI-H322M lung 34.9% and 54.5% | A549/ATCC NSCLC 28.3% and 17.3%
10.7% (inactive) and -43.9% (active): COLO 205 colon
-10.7% (active) and 10.4% (inactive): NCI-H460 lung
active: HOP-92 NSCLC -2.21% and -1.85% | 786-0 renal -9.92% and 7.85%
35.7% (inactive) and -26.2% (active): HOP-62 NSCLC
-3.14% (active) and 10.6% (inactive): NCI-H522 lung

CCOc1nc(-c2ccccc2)cc2c(O)c(C(=O)N/N=C/c3ccc(N(C)C)cc3)[nH]c(=O)c12
inactive: NCI-H23 lung 107% | NCI-H226 lung 97.1% | NCI-H322M lung 113% | HOP-62 NSCLC 65.2% | NCI-H460 lung 106% | HOP-92 NSCLC 99.9% | NCI-H522 lung 80.4% | A549/ATCC NSCLC 107% | 786-0 renal 112% | COLO 205 colon 229%

CCCCCCCCCCCCCCCC(=O)O[C@@H]1[C@@H](O)[C@@H](O)C([C@H](NC(=O)[C@@H]2C[C@@H](CCC)CN2C)[C@H](C)Cl)O[C@@H]1SC (stereo not given in full)
inactive: NCI-H23 lung 102% | NCI-H226 lung 91.2% | NCI-H322M lung 97.8% | HOP-62 NSCLC 101% | NCI-H460 lung 110% | HOP-92 NSCLC 118% | NCI-H522 lung 130% | A549/ATCC NSCLC 102% | 786-0 renal 91.8% | COLO 205 colon 103%

C=C1C(=O)O[C@H]2[C@H]1CC/C(CNS(=O)(=O)c1ccc3ccccc3c1)=C\CC[C@@]1(C)O[C@@H]21
inactive: NCI-H322M lung 92.1% | HOP-62 NSCLC 78.4% | NCI-H460 lung 91.7% | A549/ATCC NSCLC 69%
active: NCI-H23 lung -3.15% | NCI-H226 lung -25.4% | HOP-92 NSCLC -29.6% | NCI-H522 lung -78.6% | 786-0 renal -67% | COLO 205 colon -84.5%

COc1ccc2c(c1)c(-c1nc(-c3c[nH]c4c(Cl)nccc34)cs1)cn2C
inactive: NCI-H23 lung 73.9% | NCI-H226 lung 37.2% | NCI-H322M lung 91.3% | HOP-62 NSCLC 92.6% | NCI-H460 lung 31.1% | HOP-92 NSCLC 76.1% | NCI-H522 lung 86.6% | A549/ATCC NSCLC 84.7% | 786-0 renal 124% | COLO 205 colon 93.9%

O=[N+]([O-])c1ccc(S(=O)Cc2ccccc2)c([N+](=O)[O-])c1 (stereo not given)
56.6% (inactive) and 7.51% (active): HOP-92 NSCLC
inactive: NCI-H23 lung 71.8% and 82.7% | NCI-H226 lung 24.9% | NCI-H322M lung 99.5% | HOP-62 NSCLC 109% and 47.2% | NCI-H460 lung 99.8% and 103% | A549/ATCC NSCLC 83.2% and 40.6% | 786-0 renal 84.2% and 51.2%
active: NCI-H522 lung -98.3% and -79% | COLO 205 colon -98.2% and -92.3%

NC(N)=NC(N)=NCCCc1ccco1
inactive: NCI-H23 lung 105% | NCI-H226 lung 111% | NCI-H322M lung 105% | HOP-62 NSCLC 101% | NCI-H460 lung 108% | HOP-92 NSCLC 95.4% | NCI-H522 lung 93.6% | A549/ATCC NSCLC 102% | 786-0 renal 112% | COLO 205 colon 111%

COc1ccc(-c2[nH]c3ccccc3c2-c2ccc(OC)cc2)cc1
inactive: NCI-H23 lung 53% | NCI-H226 lung 112% | NCI-H322M lung 84.2% | HOP-62 NSCLC 51.9% | NCI-H460 lung 43.2% | HOP-92 NSCLC 42.6% | NCI-H522 lung 55.6% | A549/ATCC NSCLC 75.7% | 786-0 renal 51.7% | COLO 205 colon 75.3%

COC(=O)c1nc(-c2ccc(C)cc2)oc1S(=O)(=O)c1ccc(Cl)cc1
inactive: NCI-H23 lung 91.3% | NCI-H226 lung 96% | NCI-H322M lung 99.6% | HOP-62 NSCLC 97.4% | NCI-H460 lung 109% | HOP-92 NSCLC 95.1% | NCI-H522 lung 59.6% | A549/ATCC NSCLC 100% | 786-0 renal 86.1% | COLO 205 colon 70.5%

O=C(Cc1ccc(F)cc1)c1ccccc1
inactive: NCI-H23 lung 103% | NCI-H226 lung 110% | NCI-H322M lung 99% | HOP-62 NSCLC 109% | NCI-H460 lung 108% | HOP-92 NSCLC 89.7% | NCI-H522 lung 101% | A549/ATCC NSCLC 102% | 786-0 renal 97.6% | COLO 205 colon 134%
